The sample as a whole holds a higher share of hits than the screen did.
ROC1-CUL1 inh: inhibitors of human ROC1-CUL1 ubiquitin ligase activity | in vitro K48 di-Ub FRET, acceptor:donor ratio, 45 min | inhibition, % at 10 µM | actives 0.6% (n = 140,000); in the data active = inhibition above about 25%
Starred values were filed as active, the others as inactive.

Screening O=C(/C=C/c1ccco1)Nc1scc(-c2cccs2)c1C(=O)O returned ROC1-CUL1 inh 28.5*.
For CC(=O)Nc1c(C)nc2nc[nH]n2c1=O the results were ROC1-CUL1 inh 7.0.
Screening CC(C)Oc1ccc(CC2=NC(=S)NC2=O)cc1 returned ROC1-CUL1 inh 3.6.
CCOC(=O)N1CCN(CN2C(=O)C(=Nc3ccc4ccccc4c3)c3ccccc32)CC1 was read as ROC1-CUL1 inh -1.9.
Screening N#CC1C(=N)Oc2cc(O)c(C=Nc3cc(C(F)(F)F)ccc3Cl)cc2C1c1ccco1 (centres undefined) returned ROC1-CUL1 inh 85.2*.
O=C1C=Cc2ccc(N3CCOCC3)c3cccc1c23 was read as ROC1-CUL1 inh -5.8.
`C=CCN=C(N)SCc1nc2ccccc2c(=O)[nH]1` gave ROC1-CUL1 inh 36.1*.
`CCOc1cc(CNc2ccc(O)cc2)cc(Br)c1OCc1ccc(Cl)cc1` gave ROC1-CUL1 inh 75.7*.
Screening Cc1ccc(NC(=O)c2c(N)sc3c2CCCCC3)c(C)c1 returned ROC1-CUL1 inh 65.1*.
`N#CC1=C(c2ccco2)C2CCCCC2=NC1=S` (centres undefined) gave ROC1-CUL1 inh 0.9.
COCC(=O)Nc1cc(C(=O)N2CCC(C(O)c3cccs3)CC2)c2c(c1)nc(C1CCC1)n2C (centres undefined) was read as ROC1-CUL1 inh -5.1.
CC(C)c1cc(C(N)=O)c(NC(=O)c2cc(-c3ccc4c(c3)OCO4)nc3ccccc23)s1 was read as ROC1-CUL1 inh 4.4.
For CC(=O)Nc1sc2c(c1C(=O)OC(C)C)CCC(C)C2 (centres undefined) the results were ROC1-CUL1 inh -4.8.
Screening Cc1oc(-c2ccco2)nc1CN(C)C(C)c1nccs1 (centres undefined) returned ROC1-CUL1 inh -1.4.
For CCOC(=O)c1c(-c2ccccc2)csc1NC(=O)CSc1cc(C)c2ccccc2n1 the results were ROC1-CUL1 inh -1.1.
`CCc1ccc(C2c3c(n[nH]c3COC)OC(=N)C2C#N)cc1` (centres undefined) gave ROC1-CUL1 inh 6.4.
Cc1ccc(CCC(=O)N2CCC(Cn3cc(CO)nn3)CC2)cc1C was read as ROC1-CUL1 inh 0.4.
For Cc1[nH][nH]c(=O)c1C(c1c(C)[nH][nH]c1=O)c1cn(Cc2ccccc2Cl)c2ccccc12 the results were ROC1-CUL1 inh 67.8*.
CCCOc1ccc(C(=O)N2CCN(S(C)(=O)=O)CC2)cc1 was read as ROC1-CUL1 inh -3.2.
Screening CCN(CC)Cc1nc2ccccc2c(=O)[nH]1 returned ROC1-CUL1 inh 1.0.
Screening COCCOC(=O)C1C(C)=NC(C)=C(C(=O)OC(C)C)C1c1cccc(NS(C)(=O)=O)c1 (centres undefined) returned ROC1-CUL1 inh 6.2.
Cc1c(CC(=O)NCc2ccon2)c2c(n1CC1CCCO1)CCCC2=O (centres undefined) was read as ROC1-CUL1 inh -1.1.
`CCOC(=O)C1=NN(c2ccccc2)C(=O)/C1=C\c1ccc(F)cc1` gave ROC1-CUL1 inh 5.5.
`O=C1c2ccccc2C(=O)c2c1nnn2Cc1ccc(F)cc1` gave ROC1-CUL1 inh 13.2.
Cc1ccc(C(=O)N/N=C/c2cc3c(cc2Br)OCO3)s1 was read as ROC1-CUL1 inh -2.3.
For COc1ccc(/C(C)=N/NC(=O)C2CC2(C)c2ccccc2)c(OC)c1 (centres undefined) the results were ROC1-CUL1 inh -11.8.
`OCCNCc1cc(Cl)ccc1OCc1ccc(Cl)cc1` gave ROC1-CUL1 inh 7.2.
`CCOC(=O)c1ccc(NC(=O)CCCCCN2C(=O)/C(=C\c3ccc(Cl)cc3)SC2=S)cc1` gave ROC1-CUL1 inh -6.3.
Cc1cccc(N2NC(=O)/C(=C/c3ccccc3)C2=O)c1 was read as ROC1-CUL1 inh -8.7.
COc1ccc2c(c1)Cc1sc(NC(=O)c3cccc(Br)c3)nc1-2 was read as ROC1-CUL1 inh -17.8.
Screening COCCNC(=O)CCC1CCN(Cc2ccc(OC)c(Cn3cccn3)c2)CC1 returned ROC1-CUL1 inh 1.5.
`CCOC(=O)CN1C(=O)S/C(=C/c2cc(I)c(OCc3ccccc3F)c(OC)c2)C1=O` gave ROC1-CUL1 inh -8.2.
For O=C1NN(c2ccc(Cl)c(Cl)c2)C(=O)/C1=C/c1cccc([N+](=O)[O-])c1 the results were ROC1-CUL1 inh 8.9.
Screening Cc1c(/C=C2/C(=O)NC(=S)N(c3cccc(Cl)c3Cl)C2=O)c2ccccc2n1C returned ROC1-CUL1 inh -5.0.
CCc1ccc(/C=C2\C(=O)NN(c3ccc(I)cc3)C2=O)cc1 was read as ROC1-CUL1 inh 16.5.
`Nc1nc2ccc(N)c(Cl)c2c(=O)[nH]1` gave ROC1-CUL1 inh -4.5.
CC(C)C1=NN2C(=N)/C(=C\c3cn(Cc4cccc5ccccc45)c4ccccc34)C(=O)N=C2S1 was read as ROC1-CUL1 inh 8.6.
`COc1cc(/C=C2\C(=O)NN(c3ccccc3)C2=O)cc(Cl)c1OCCCOc1ccc(Cl)cc1` gave ROC1-CUL1 inh 11.8.
`CCOC(=O)C(Cc1c[nH]c2ccccc12)NC(=O)c1ccc(C(C)(C)C)cc1` (centres undefined) gave ROC1-CUL1 inh -0.9.
`CC(=O)N1CCN(c2ccc(NC(=O)C(C)C)cc2Cl)CC1` gave ROC1-CUL1 inh -5.8.
CC(NC(=O)c1sc2cc(Cl)ccc2c1Cl)C1CCCO1 (centres undefined) was read as ROC1-CUL1 inh -1.0.
Cc1ccc(C(=O)O)cc1-c1ccc(CC2=NC(=O)N(c3ccc(Cl)cc3)C2=O)o1 was read as ROC1-CUL1 inh 50.2*.
For CC(C)(O)C#Cc1ccc(CN2CCCC2c2ccc(C(N)=O)s2)cc1 (centres undefined) the results were ROC1-CUL1 inh 6.4.
For CC(=O)Nc1ccc(N2N=C(C)CC2=O)cc1 the results were ROC1-CUL1 inh 28.4*.
Screening CC1(C)Oc2ccccc2C(=O)C1Br (centres undefined) returned ROC1-CUL1 inh 10.2.
Screening Nc1ccnc2ncccc12 returned ROC1-CUL1 inh 9.1.
For CCc1ccc(-c2[nH]c3c(c2-c2sc(C)c(C(=O)OC)c2O)c(=O)[nH]c(=O)n3C)cc1 the results were ROC1-CUL1 inh 7.0.
`Cc1ccc(C(=O)O)cc1-c1ccc(/C=C2\SC(=O)N(Cc3ccccc3F)C2=O)o1` gave ROC1-CUL1 inh 50.2*.
`CC(C)c1ccc(/C=C2\SC(=O)N(Cc3ccc(F)cc3)C2=O)cc1` gave ROC1-CUL1 inh 5.4.
Screening CCCSc1nnc2c(n1)-c1ccccc1NC(/C=C/c1ccco1)O2 (centres undefined) returned ROC1-CUL1 inh 6.5.
Screening O=C(COc1cccc2ccccc12)Nc1ccc(Cl)cc1C(=O)O returned ROC1-CUL1 inh 25.4*.
Screening CC(C)(C)c1ccc(-c2n[nH]c(=S)n2-c2ccccc2)cc1 returned ROC1-CUL1 inh -5.2.
For COc1cc(/C=C2\SC(=O)N(c3ccc(Cl)cc3)C2=O)cc(Cl)c1O the results were ROC1-CUL1 inh 63.2*.
`COc1ccc2cc(C(=O)C3CCCN(C(=O)CCn4cncn4)C3)ccc2c1` (centres undefined) gave ROC1-CUL1 inh -0.3.
CC(C)(C)OCC(O)CN1CCN(c2cccc(C(F)(F)F)c2)CC1 (centres undefined) was read as ROC1-CUL1 inh 5.4.
Screening O=C(O)c1ccc(N2C(=O)c3cccc4c([N+](=O)[O-])ccc(c34)C2=O)cc1O returned ROC1-CUL1 inh -9.0.
`O=C(O)COc1ccc(Br)cc1Cl` gave ROC1-CUL1 inh -3.0.

Compound activity (PubChem)
